From PubChem BioAssay AID1117319 (Southern Research Institute, 2015)
Where “and” joins values, the source holds several entries; their conditions need not be identical. Equal values may be shown once. Among all 260,000 compounds or so, about 1,500 (0.58%) were called active. Not shown: some 5% with an inconclusive outcome.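 How the source made its calls: active means inhibition above a set limit at one or more doses, reproduced on every date tested; inconclusive means results disagree between test dates, or hit never tested in dose response; inactive means the rest.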 Not all results are given here. Entries with a potency or affinity are not part of this list.

Target: Virion infectivity factor (Human immunodeficiency virus type 1 group M subtype B (isolate BH10)) + Virion infectivity factor (Human immunodeficiency virus type 1 group M subtype B (isolate BRU/LAI)) + Virion infectivity factor (Human immunodeficiency virus type 1 group M subtype B (isolate PCV12)) + Virion infectivity factor (Human immunodeficiency virus type 1 group M subtype B (isolate HXB2)) + DNA dC->dU-editing enzyme APOBEC-3G (Homo sapiens) (UniProt P69720+P69721+P69722+P69723+Q9HC16)
Assay: inhibitors of Vif binding to APOBEC3G peptide, primary screen, biochemical, TR-FRET, GST-Vif 1-94, biotin-A3G peptide, dose response retest (AID 1117319);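 further: Vif residues 1-94 fused to GST binding biotinylated APOBEC3G peptide 110-148; 0% = full assay without inhibitor and 100% = GST in place of GST-Vif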
Details: stronger effect = higher value

SMILES | inhibition
Cc1ccc(Oc2ccccc2/C=C/C(=O)O)cc1 | 7.01% (inactive)
CC(=O)c1ccc(NC(=O)c2noc3c2CCC3)cc1 | -4.79% (inactive)
COC(=O)c1ccccc1NC(=O)c1noc2c1CC(C(C)(C)C)CC2 (stereo unspecified) | -0.63% (inactive)
O=C(Nc1ccccc1C(=O)N1CCOCC1)c1noc2c1CCCC2 | -4.02% (inactive)
COC(=O)c1ccccc1NC(=O)c1noc2c1CCCC2 | 3.34% (inactive)
CC(C)(C)C1CCc2onc(C(=O)Nc3ccc(F)cc3F)c2C1 (stereo unspecified) | 2.83% (inactive)
COc1cc(NC(=O)c2noc3c2CCCC3)c(OC)cc1Cl | 11.1% (inactive)
COc1ccc(Cl)cc1NC(=O)c1noc2c1CCCC2 | -11.1% (inactive)
Cc1ccc(NC(=O)c2noc3c2CCC3)cc1C | -3.45% (inactive)
CCS(=O)(=O)c1ccc(-c2csc(-c3ccc(Cl)cc3)n2)c(Cl)c1Cl | 2.97% (inactive)
CN(CCCNC(=O)CCCOc1cc(=O)n(C)c2ccccc12)Cc1ccccc1 | 4.88% (inactive)
CN(C)C(CNC(=O)c1cccc(S(=O)(=O)NCc2ccccc2)c1)c1ccco1 (stereo unspecified) | 0.14% (inactive)
O=C(CC1SC(N2CCCC2)=NC1=O)Nc1ccc(C(=O)NCc2ccc(F)cc2)cc1 (stereo unspecified) | 4.94% (inactive)
COc1cc(OC)cc(-n2nnnc2SCC(=O)NCc2cccs2)c1 | 6.88% (inactive)
O=C(O)CCCCCNS(=O)(=O)/C=C/c1ccccc1 | 1.37% (inactive)
CCN(CC(=O)Nc1ccc(NC(C)=O)cc1)C(=O)/C=C/c1c(C)nn(-c2ccc(F)cc2)c1Cl | 0.81% (inactive)
COC(=O)c1ccccc1NC(=S)NC(=O)C1CC1 | 0.95% (inactive)
COC(=O)c1ccccc1NC(=S)NC(=O)C1CCCCC1 | -4.52% (inactive)
COc1cc(NCCCCC(C)N)c2nccc(C)c2c1 (stereo unspecified) | 9.33% (inactive)
COc1cc(NCc2ccccc2O)c2ncccc2c1 | 3.48% (inactive)
CCOC(=O)c1ccc(Oc2nc(N(C)C)nc(N3CCOCC3)n2)cc1 | -15.9% (inactive)
CN1CCN(c2nnc(-c3ccc(Cl)cc3)c3ccccc23)CC1 | 3.71% (inactive)
Cc1ccc(C)c(/C=N/n2cc(-c3ccccc3)[nH]c2=S)c1 | -9.36% (inactive)

SMILES | inhibition
Cc1cc(-c2ccc(Cl)cc2)c(C#N)c(N)n1 | -1.08% (inactive)
Cc1ccc(-c2cc(-c3ccc(F)cc3)c(C#N)c(N)n2)o1 | 18.2% (inactive)
Cc1ccc(-c2cc(-c3ccc(C)o3)nc(N)c2C#N)cc1 | 27.2% (inactive)
Cc1ccc(-c2cc(-c3ccc(Cl)cc3)c(C#N)c(N)n2)o1 | 24.5% (inactive)
Cc1ccc(CNC(=O)c2ccc(CN3CCOCC3)cc2)cc1 | 32.3% (inactive)
Cc1[nH]c2ccccc2c1C(=O)NS(=O)(=O)Nc1ccc(Cl)cc1 | 12.1% (inactive)
CN(C)S(=O)(=O)c1ccc(C(=O)Nc2nnc(-c3cccs3)o2)cc1 | 27.3% (inactive)
O=C(Nc1ccc(N2CCN(C(=O)c3ccc(Cl)cc3)CC2)cc1)c1ccc(Br)o1 | 10.6% (inactive) and 6.22% (inactive)
COC(=O)c1c(NC(=O)Cc2cccs2)sc2c1CCCC2 | 29.5% (inactive)
CCOC(=O)c1c(NC(=O)Cc2cccs2)sc2c1CCCC2 | -5.96% (inactive)
CCCCn1c(=S)[nH]c2ccc(N3CCOCC3)cc2c1=O | -3.86% (inactive)
O=c1c2cc(N3CCOCC3)ccc2[nH]c(=S)n1Cc1ccccc1Cl | -15.9% (inactive)
O=c1c2cc(N3CCOCC3)ccc2[nH]c(=S)n1CCN1CCCC1 | 12.5% (inactive)
O=c1c2cc(N3CCOCC3)ccc2[nH]c(=S)n1Cc1ccc(Cl)cc1 | -2.52% (inactive)
CN(C)C(CNS(=O)(=O)c1ccc(F)cc1)c1cccnc1 (stereo unspecified) | -1.58% (inactive)
CN(C)S(=O)(=O)c1ccc(Cl)c(C(=O)NNC(=O)c2ccc3c(c2)OCO3)c1 | -8.17% (inactive)
Cc1ccsc1C(=O)NC(C)c1ccc2c(c1)OCO2 (stereo unspecified) | 0.99% (inactive)
CCSc1nnc(Nc2ccc(C)cc2)s1 | 1.17% (inactive)
CC(C)C12CN3CC(C(C)C)(CN(C1)C3c1ccc3c(c1)OCO3)C2=O (stereo unspecified) | 2.83% (inactive)
Cc1ccc2oc(-c3ccc(NC(=O)c4ccncc4)cc3O)nc2c1 | -2% (inactive)
O=C(COC(=O)c1ccc(S(=O)(=O)C(F)F)cc1)Nc1cccnc1Cl | 10.1% (inactive)
Cc1cc(C)n2nc(SCC(=O)N3CCC(C(=O)O)CC3)nc2n1 | 0.2% (inactive)
Cc1cccc(OCc2nnc(NC(=O)Cc3cccs3)s2)c1 | -15.6% (inactive)

SMILES | inhibition
Clc1ccccc1Oc1cnc2ccccc2n1 | 31.7% (inactive)
O=c1c(OC2OC(CO)C(O)C(O)C2O)c(-c2ccc(O)c(O)c2)oc2cc(O)cc(O)c12 (stereo unspecified) | -4.71% (inactive)
O=c1c(O[C@@H]2O[C@H](CO)[C@@H](O)[C@H](O)[C@H]2O)c(-c2ccc(O)c(O)c2)oc2cc(O)cc(O)c12 | -5.92% (inactive)
COc1ccc(-c2oc3c(CC=C(C)C)c(O[C@@H]4O[C@H](CO)[C@@H](O)[C@H](O)[C@H]4O)cc(O)c3c(=O)c2O[C@@H]2O[C@@H](C)[C@H](O)[C@@H](O)[C@H]2O)cc1 | 0.27% (inactive)
C[C@@H]1O[C@@H](OC[C@H]2O[C@@H](Oc3c(-c4ccc(O)c(O)c4)oc4cc(O)cc(O)c4c3=O)[C@H](O)[C@@H](O)[C@@H]2O)[C@H](O)[C@H](O)[C@H]1O | -12% (inactive)
CN(C)C(CNC(=O)CCc1c[nH]c2ccccc12)c1ccccc1 (stereo unspecified) | 0.02% (inactive)
O=C(COC(=O)C1CCN(S(=O)(=O)c2cccs2)CC1)Nc1ccccc1 | -2.54% (inactive)
CCN(Cc1ccccc1)C(=O)Cn1c(C(C)O)nc2ccccc21 (stereo unspecified) | -14.7% (inactive)
CC(=O)OC1C(OC(C)=O)C2C(C)CC3OC(=O)C(C)C3CC2(C)C1OC(C)=O (stereo unspecified) | 1.67% (inactive)
COc1ccc(C(OCC(O)CNCCc2ccc(S(N)(=O)=O)cc2)c2ccc(OC)cc2)cc1 (stereo unspecified) | -0.36% (inactive)
CC(=O)c1ccc(-n2c(CCC(=O)O)ccc2-c2cccs2)cc1 | 7.93% (inactive)
Cc1ccc(-n2c(CCC(=O)O)ccc2-c2cccs2)cc1 | 9.93% (inactive)
Cc1c(C(=O)Nc2ccccc2-c2ccccc2)cccc1[N+](=O)[O-] | 22.9% (inactive)
Cc1nn(C)cc1CNC(=O)c1cccc(Cl)c1 | 0.88% (inactive)
Cc1ccccc1CNC(=O)c1ccc(Cl)c([N+](=O)[O-])c1 | 3.74% (inactive)
COCC(C)OC(=O)c1c(N)n(-c2ccc(OC)c(OC)c2)c2nc3ccccc3nc12 (stereo unspecified) | 7.95% (inactive)
COc1cc(/C=C/C(=O)OCC(=O)Nc2ccc3c(c2)OCCO3)ccc1OCC#N | -0.31% (inactive)
N#CC1=C2C=Cc3ccccc3N2CCCC1=O | 6.87% (inactive)
COC(=O)C(C)Sc1nnc(Cc2cc(=O)[nH]c(=O)[nH]2)n1-c1ccc(OC)cc1 (stereo unspecified) | 7.85% (inactive)
Cc1ccc(C)c(-n2c(Cc3cc(=O)[nH]c(=O)[nH]3)nnc2SC(C)C)c1 | 71.3% (inactive)
Cn1c(=O)c2c(nc(CN3CCN(C(=O)c4ccco4)CC3)n2Cc2cccc(Cl)c2)n(C)c1=O | 7.79% (inactive)
COc1ccccc1OCC(=O)N1CCCC(Nc2cccc(F)c2)C1 (stereo unspecified) | -1.81% (inactive)
COCC(=O)n1nc(-c2ccccc2)nc1NCc1ccc(N(C)C)cc1 | -5.23% (inactive)

SMILES | inhibition
Cc1cc(C)n(CC(=O)N2CCc3ccccc32)c(=O)c1C#N | -19.3% (inactive)
O=C1OC2(c3ccccc31)c1ccccc1-c1ccccc12 | -7.13% (inactive)
Cc1cc(O)ccc1C1(c2ccc(O)cc2C)OC(=O)c2ccccc21 | -0.95% (inactive)
Cc1cccc(NC(=O)CN2CCN(C(=O)c3oc4c(Cl)cccc4c3C)CC2)c1C | -10% (inactive)
Cc1cccc(Nc2nc(N)c([N+](=O)[O-])c(N3CC(C)OC(C)C3)n2)c1 (stereo unspecified) | -1.71% (inactive)
COC(Cc1n[nH]c(=S)n1-c1ccc(Cl)cc1)OC | -7.57% (inactive)
COC(Cc1nnc(SC)n1-c1ccccc1)OC | 6.71% (inactive)
Cc1ccc(C2N(c3ccccc3)C(=S)N3CCCN23)cc1 (stereo unspecified) | 19.3% (inactive)
COc1ccccc1Nc1ccc2c(O)cc(S(=O)(=O)O)cc2c1 | 15.2% (inactive)
CC(=O)Nc1ccc2c(O)cc(S(=O)(=O)O)cc2c1 | 19.9% (inactive)
Nc1ccc(C(=O)Nc2ccc3cc(S(=O)(=O)O)ccc3c2)cc1 | 7.06% (inactive)
O=C(O)c1cc(NS(=O)(=O)c2ccc3ccccc3c2)ccc1O | -12.2% (inactive)
O=S(=O)(O)c1ccc(O)c2cc(Nc3ccccc3)ccc12 | -8.31% (inactive)
O=C(O)c1cc(S(=O)(=O)O)cc(Nc2c3ccccc3nc3ccccc23)c1O | 5.42% (inactive)
O=C(O)c1cc2cc(S(=O)(=O)O)ccc2cc1O | 26.7% (inactive)
Nc1ccc(C(=O)Nc2ccc3c(O)cc(S(=O)(=O)O)cc3c2)cc1 | 29.1% (inactive)
COc1ccccc1CNC(=O)CNC(=O)Cn1cnc2ccccc2c1=O | 8.94% (inactive)
COC(=O)c1c(NC(=O)C2(C)Cc3ccccc3C(=O)O2)sc2c1CCCC2 (stereo unspecified) | 20.6% (inactive)
O=C(Nc1nnc(Cc2ccccc2)s1)C1CCC1 | 6.12% (inactive)
NC(=O)CN(N=Nc1cccc([N+](=O)[O-])c1)c1cccc([N+](=O)[O-])c1 | 10.3% (inactive)
COc1ccccc1C(=O)NC(CCSC)C(=O)NNC(=O)c1ccc(F)cc1 (stereo unspecified) | -6.52% (inactive)
CCCN(C(=O)c1cc(S(=O)(=O)N(C)c2ccc(OCC)cc2)ccc1C)C1CCS(=O)(=O)C1 (stereo unspecified) | 2.41% (inactive)
